Most compounds without a hit are left out; they make up all but 5.9% or so of the library.
Coupling enz = counter-screen for Giardia aldolase inhibitors: coupling enzyme system; coupling enzyme system counterscreen, AmpLite Red fluorescence; AID 2472; activity change, negative = inhibition, % at 58.2 µM, hits read low; 290,000 tested, 0.67% active; in the data active means activity change below about -30%
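Counterscreen of the coupled detection system alone, without aldolase: glyceraldehyde-3-phosphate coupling enzymes plus AmpLite Red readout. Compounds at 57.5 uM final, 10 min RT preincubation, 20 min RT reaction, fluorescence 525/598 nm.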
RORg inh = inhibitors of mouse ROR gamma transcriptional activity | P51450 | Drosophila S2 Gal4-RORgamma UAS-luciferase reporter, 20 h | Potency, µM (highest dose often 53.6 µM), for the others: at the highest dose activity change, negative = inhibition, actives largely listed as inhibitors | 310,000 tested, 5.4% active; further: potency means the concentration at half of the fitted maximal effect; nearly all actives have a fitted effect of over 60% in size
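Stably transfected Drosophila Schneider cells are the test system, with ROR gamma fused to Gal4 and luciferase under UAS control; luminescence is read after 20 hr of 700 uM copper sulfate induction at ambient temperature.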
TrxR1 substrate = rat thioredoxin reductase 1 substrate activity. O89049. purified TrxR1 substrate turnover, NADPH consumption readout. Potency, µM (titrated, usually from 114 µM), without a hit: at the top dose activity change, negative = substrate turnover. 390,000 tested, 0.01% active. AID 588456; further: potency means the concentration at half of the fitted maximal effect; nearly all actives have a fitted effect of over 50% in size
Target sequence (O89049 whole entry, looked up): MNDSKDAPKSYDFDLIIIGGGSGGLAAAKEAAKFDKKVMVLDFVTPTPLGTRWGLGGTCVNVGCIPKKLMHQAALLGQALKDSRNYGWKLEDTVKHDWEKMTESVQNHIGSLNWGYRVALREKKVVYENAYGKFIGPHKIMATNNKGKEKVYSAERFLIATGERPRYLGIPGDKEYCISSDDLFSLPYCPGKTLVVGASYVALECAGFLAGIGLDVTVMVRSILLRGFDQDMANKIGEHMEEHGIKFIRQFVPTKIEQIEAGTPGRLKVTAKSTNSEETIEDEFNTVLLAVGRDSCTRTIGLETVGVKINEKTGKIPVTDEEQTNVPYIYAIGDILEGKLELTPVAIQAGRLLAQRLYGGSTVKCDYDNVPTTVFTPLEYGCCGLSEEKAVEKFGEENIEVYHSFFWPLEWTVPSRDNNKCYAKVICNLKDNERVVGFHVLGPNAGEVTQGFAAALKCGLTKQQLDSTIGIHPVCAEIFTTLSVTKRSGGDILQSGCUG
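Rat TrxR1, dispensed at 90 nM, was prereduced with 400 uM NADPH (final) for 5 min at ~22 deg C, then incubated with compound 15 min before 400 uM selenite. A first-read NADPH fluorescence drop versus no-compound background flagged substrates.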
GALK inh = blocks human galactokinase activity; 270,000 tested, 0.007% active; Potency, µM (highest dose often 57.5 µM), for inactives: top-dose activity change, negative = inhibition, actives largely listed as inhibitors; Purified GALK, Kinase-Glo residual ATP luminescence; further: potency means the concentration at half of the fitted maximal effect
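Compounds were pin-transferred into ATP buffer (35 uM final), then GALK plus galactose (5 nM, 100 uM final) was added. After 1 h at room temperature, Kinase-Glo Plus was added and luminescence read after 10 min.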
VP16 counter = counter-screen for ROR gamma inhibitors: Gal4-VP16 reporter | Drosophila S2 Gal4-VP16 UAS-luciferase, luminescence, 20 h | Potency, µM (doses to about 53.6 µM), without a hit: at the top dose activity, negative = inhibition, most hits filed as inhibitors | 310,000 tested, 3.5% active;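 further: Gal4-VP16 expression switched on by copper sulfate through the metallothionein promoter; potency means the concentration at half of the fitted maximal effect; nearly all actives have a fitted effect of over 50% in size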
TrxR1 inh = inhibitors of rat thioredoxin reductase 1. O89049. recombinant rTrxR1, NADPH fluorescence consumption, selenite substrate. AID 588453. Potency, µM (doses to about 114 µM), inactives show at the top dose activity change, negative = inhibition, usual class: inhibitors. 390,000 tested, 1% active; further: potency means the concentration at half of the fitted maximal effect; nearly all actives have a fitted effect of over 65% in size
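Rat TrxR1 (90 nM in the dispensed reagent) was pre-reduced with 400 uM NADPH for 5 min at room temperature, then incubated with compound for 15 min. After 400 uM selenite was added, NADPH fluorescence (Ex 340/Em 450 nm) was followed for 8 min.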
* hit, by the source's call; [ ] = remark or other dose. Unless noted, the call rests on the fitted dose curve; in most records, active means well fitted curve in the direction sought with a large enough effect; inconclusive means small, poorly fitted or top-dose-only effect, or another doubt; inactive means no such curve, though single readings can be large; an effect the other way counts as inactive or inconclusive. On the % scale 0 is the no-effect control and ±100 the full control effect.

Screening NC(=S)N/N=C/c1ncc(C(F)(F)F)cc1Cl returned Coupling enz -7.1, RORg inh 0.631µM*, TrxR1 substrate -6.8%[57.1 µM], GALK inh 1.3%, VP16 counter 0.501µM* and TrxR1 inh inconclusive.
For O=C(Nc1nnc(C2CC2)o1)c1ccc(S(=O)(=O)N2CCCCC2)cc1 the results were RORg inh 0.891µM*, TrxR1 substrate -0.4%, GALK inh -0.4%, VP16 counter 0.562µM* and TrxR1 inh 9.7%.
For O=C(NNC(=O)c1ccccc1O)c1cccc(Br)c1 the results were Coupling enz 0.3, RORg inh 5.01µM*, TrxR1 substrate 6.8%, VP16 counter -7.4% and TrxR1 inh 37.6%.
Screening CNC(=O)NC(=O)CSc1nc2cc(C(=O)OC)ccc2c(=O)n1-c1ccccc1 returned Coupling enz -0.5, RORg inh -44.3%, TrxR1 substrate 12.6%[57.1 µM], GALK inh 2.3%, VP16 counter 22.4µM* and TrxR1 inh 24.5%[57.1 µM].
For S=C(Nc1ccccc1)N1CCCCCCC1 the results were Coupling enz 0.3, RORg inh inconclusive, TrxR1 substrate 9.9%[57.1 µM], GALK inh 1.5%, VP16 counter -4.7% and TrxR1 inh 6.6%[57.1 µM].
For Cc1ccc(/C=C/C(=O)N2CCN(Cc3ccccc3)CC2)o1 the results were Coupling enz -2.2, RORg inh -35.7%, TrxR1 substrate -9.2%, GALK inh -0.8%, VP16 counter inconclusive and TrxR1 inh 44.7µM*.
CCOC(=O)Cn1c(=O)c2c(nc3n2CCCCN3c2ccc(OCC)cc2)n(C)c1=O was read as TrxR1 substrate 1.2% and TrxR1 inh 19.1%.
For Cc1ccccc1/C=N/n1c(C2CCCCC2)n[nH]c1=S the results were Coupling enz -3.3, RORg inh 15.8µM*, TrxR1 substrate 1.4%, GALK inh -0.2%, VP16 counter inconclusive and TrxR1 inh -5.8%.
CCCCC1CCC(c2nc(-c3ccccn3)no2)CC1 (configuration not stated) was read as Coupling enz 0.2, RORg inh inconclusive, TrxR1 substrate -10.6%[57.1 µM], VP16 counter 12.6µM* and TrxR1 inh -4.4%[57.1 µM].
O=C(CNC(=S)N(Cc1ccc(F)cc1)C1CCCCC1)NCC1CCCO1 (configuration not stated) was read as Coupling enz -0.2, RORg inh -16.1%, TrxR1 substrate -10.3%[57.1 µM], GALK inh -1.6%, VP16 counter 9.3% and TrxR1 inh 28.1%[57.1 µM].
Screening O=C(O)CC1NCCc2ccccc21 (configuration not stated) returned Coupling enz 2.1, RORg inh 2.3%, TrxR1 substrate 5.1%, GALK inh 3.8%, VP16 counter 0.0% and TrxR1 inh 18.9%.
For CCCCn1c(NCc2ccc(N(C)C)cc2)nc2ccccc21 the results were Coupling enz 1.0, RORg inh 17.8%, TrxR1 substrate -4.5%, GALK inh -0.4%, VP16 counter 12.6µM* and TrxR1 inh 3.1%.
For O=C(O)COc1ccccc1/C=N/n1c(C2CCCCC2)n[nH]c1=S the results were Coupling enz -1.7, RORg inh -30.7%, TrxR1 substrate 3.5%, VP16 counter -7.6% and TrxR1 inh -4.4%.
Screening CC1=NN(C(N)=S)C(=O)C1N=Nc1ccccc1 (configuration not stated) returned Coupling enz 3.5, RORg inh 0.199µM*, TrxR1 substrate -7.5%[57.1 µM], GALK inh 3.6%, VP16 counter 0.891µM* and TrxR1 inh inconclusive.
`COc1cccc(OC)c1OCCCOc1cccc2cccnc12` gave Coupling enz -6.8, RORg inh inconclusive, TrxR1 substrate -6.6%, GALK inh -1.1%, VP16 counter inconclusive and TrxR1 inh 9.2%.
`CC(C)N(Cc1ccccc1)C(=S)Nc1ccc(F)cc1` gave Coupling enz 2.4, RORg inh -44.1%, TrxR1 substrate 2.1%[57.1 µM], GALK inh 6.0%, VP16 counter -1.3% and TrxR1 inh 1.8%[57.1 µM].
Cc1cccc(NC(=O)c2ccc(S(=O)(=O)N3CCCCC3C)cc2)n1 (configuration not stated) was read as TrxR1 substrate 5.8% and TrxR1 inh 16.7%.
`CS(=O)(=O)c1ccc(C(=O)OCc2nnc(-c3ccc(Cl)cc3)o2)cc1[N+](=O)[O-]` gave Coupling enz 3.2, RORg inh 10µM*, TrxR1 substrate 8.3%[57.1 µM], GALK inh 2.8%, VP16 counter -1.7% and TrxR1 inh 1.78µM*.
COc1ccc(NC(=O)Cn2nnc(C(=O)NCCc3ccc(OC)c(OC)c3)c2N)c(OC)c1 was read as Coupling enz 0.3, RORg inh -9.4%, TrxR1 substrate -2.1%, GALK inh 0.2%, VP16 counter -1.0% and TrxR1 inh 5.8%.
CCOc1ccc(/C(CCC(=O)O)=N/NC(=S)NC(C)C)cc1 was read as Coupling enz 0.3, RORg inh 11.2µM*, TrxR1 substrate -11.4%, GALK inh 0.0%, VP16 counter inconclusive and TrxR1 inh 6.7%[57.1 µM].
`O=C1NC(c2ccccc2)C(C(=O)c2cccs2)=C1O` (configuration not stated) gave Coupling enz 4.9, RORg inh inconclusive, TrxR1 substrate -4.2%[57.1 µM], GALK inh -1.9%, VP16 counter 10.8% and TrxR1 inh 1.0%[57.1 µM].
`COc1cc(NC(=S)NCCO)c(OC)cc1Cl` gave Coupling enz 3.7, RORg inh 12.0%, TrxR1 substrate 8.4%[57.1 µM], GALK inh 6.7%, VP16 counter 2.4% and TrxR1 inh 27.1%[57.1 µM].
For COc1ccccc1-n1cc(-c2ccccc2)[nH]c1=S the results were Coupling enz 1.3, RORg inh 3.98µM*, TrxR1 substrate 9.2%, VP16 counter 20µM* and TrxR1 inh -2.4%.
For COC(=O)[C@@]1(Cc2ccc(OC)cc2)[C@H]2c3cc(C(=O)N(C)C)n(C)c3C[C@H]2CN1C(=O)c1ccccc1 the results were Coupling enz 4.1, RORg inh 0.8% and VP16 counter -8.5%.
`O=C(CSc1cccc2cccc(Cl)c12)NC1=NCCS1` gave Coupling enz -6.8, RORg inh 10µM*, TrxR1 substrate 4.7%[57.1 µM], GALK inh 2.3%, VP16 counter 11.2µM* and TrxR1 inh 6.8%[57.1 µM].
For Cc1ccc(NC(=S)NC(=O)C2CCCC2)c(Br)c1 the results were TrxR1 substrate -0.7% and TrxR1 inh inconclusive.
For COc1cc2ccccc2cc1C(=O)NNC(=O)c1ccccc1O the results were RORg inh 11.2µM*, GALK inh 5.9% and VP16 counter inconclusive.
